Compound activity from PubChem.
HCMV antiviral = qHTS Assay for inhibitors of the human cytomegalovirus (HCMV); activity change, negative = inhibition, % at 57.5 µM; hit rate 4.5% among 410,000; AID 1259415, 2018; HFF cells, HCMV-luciferase reporter, 72 h; stronger effect = lower value; in the data active means activity change below about -60%; inconclusive means no clear call, values can overlap the other calls; inactive means above about -39%
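Screen run at 2 compound doses on HFFs infected with reporter HCMV, MOI 1 PFU/cell. Luciferase activity from cell lysates at 72 h post infection gave inhibition relative to buffer-only and Salinomycin wells.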
VACV Venus inh = qHTS for Stage-Specific Inhibitors of Vaccinia Orthopoxvirus: Venus Reporter Primary qHTS; Potency, µM (doses to about 36.5 µM), inactives show at the highest dose activity change, negative = inhibition, usual class: inhibitors; AID 720580, 2013; Vaccinia virus Venus reporter expression, fluorescence; hit rate 0.46% among 330,000; calls by dose curve; tested in A549 cells; further: potency means the concentration at half of the fitted maximal effect; nearly all actives have a fitted effect of over 30% in size
VACV mCherry inh = qHTS for Stage-Specific Inhibitors of Vaccinia Orthopoxvirus: mCherry Reporter Primary qHTS; Potency, µM (doses to about 36.5 µM), without a hit: at the highest dose activity change, negative = inhibition, usual class: inhibitors; AID 720579, 2013; Vaccinia virus mCherry reporter infection, fluorescence; hit rate 0.63% among 310,000; calls by dose curve; tested in A549 cells; further: potency means the concentration at half of the fitted maximal effect; nearly all actives have a fitted effect of over 35% in size
HCV inhibitor = qHTS Assay for Inhibitors of Hepatitis C Virus (HCV) | Huh7.5.1 HCVcc-Cre infection, luciferase reporter, 44 h | Potency, µM (top dose mostly 41.8 µM), inactives show top-dose activity change, negative = inhibition, actives largely listed as inhibitors | hit rate 3.4% among 340,000 | AID 651820, 2012; further: potency means the concentration at half of the fitted maximal effect
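A cell-based infection assay in which seeded cells (1,000 per well) receive test compound after 4 h, are inoculated with HCVcc-Cre at approximately 0.5 moi, and are incubated 44 h before luminescence detection.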
Giardia FBPA inh = qHTS Assay for Inhibitors of Fructose-1,6-bisphosphate Aldolase from Giardia Lamblia | A8B2U2 | purified Giardia FBPA | Potency, µM (series often up to 59.6 µM), for inactives: at the top dose activity, negative = inhibition, most hits filed as inhibitors | hit rate 0.71% among 290,000; further: potency means the concentration at half of the fitted maximal effect; nearly all actives have a fitted effect of over 55% in size
Target sequence (A8B2U2 whole entry, looked up): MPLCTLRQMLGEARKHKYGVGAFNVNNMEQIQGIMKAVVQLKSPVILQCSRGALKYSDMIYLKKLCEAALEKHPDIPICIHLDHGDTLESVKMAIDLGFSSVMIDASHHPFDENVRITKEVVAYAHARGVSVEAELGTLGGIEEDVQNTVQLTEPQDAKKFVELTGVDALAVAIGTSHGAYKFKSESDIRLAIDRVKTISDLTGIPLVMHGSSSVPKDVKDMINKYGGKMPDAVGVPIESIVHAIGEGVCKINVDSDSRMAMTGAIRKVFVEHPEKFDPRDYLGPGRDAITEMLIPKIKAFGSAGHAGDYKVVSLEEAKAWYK
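40 nM FBPA preincubated 10 min at RT with compound (up to 57.5 uM final), then substrate plus GAPDH/TPI/NAD/arsenate coupling and diaphorase/resazurin added. Fluorescence read after 20 min at RT, 525/598 nm.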
FMDV inh = High Throughput Screening for Foot and Mouth Disease Virus Antivirals. FMDV antiviral cell-based qHTS. Potency, µM (doses to about 57.9 µM), for inactives: at the top dose activity change, negative = inhibition, hits mostly inhibitors. hit rate 1.2% among 410,000; calls by dose curve; tested in HEK293T cells; further: read-out not given here; potency means the concentration at half of the fitted maximal effect; nearly all actives have a fitted effect of over 45% in size
* marks the source's active call; other numbers are inactive results; i = inactive; ? = inconclusive; nt = no result shown; [ ] = dose if it differs, or a comment. Hits are enriched below; roughly 7.5% of the tested compounds scored in any of these assays. Unless noted, the call rests on the fitted dose curve; in most records, active means well fitted curve in the direction sought with a large enough effect; inconclusive means small, poorly fitted or top-dose-only effect, or another doubt; inactive means no such curve, though single readings can be large; an effect the other way counts as inactive or inconclusive. On the % scale 0 is the no-effect control and ±100 the full control effect.

SMILES	HCMV antiviral	VACV Venus inh	VACV mCherry inh	HCV inhibitor	Giardia FBPA inh	FMDV inh
COc1cc(OC)cc(C2=Cc3ccc(OC)cc3C(CC(C)=O)N2c2ccc(-c3cccs3)cc2)c1 (stereo not given)	-83*	2%	19%	nt	nt	-19%
COc1ccc(C(=O)Nc2ccc(Cl)cc2C(=O)N2CCOCC2)cc1	51	-11%	i	7%	nt	1%
CCCC(=O)Nc1ccc(C(=O)NNC(=S)NC(=O)c2cccs2)cc1	-22	-13%	?	-16%	22%	nt
Fc1ccc(-c2nc3cnccn3c2NC2CCCC2)cc1	-19	nt	nt	14µM*	2%	-26%
CC[C@H]1CN2CCc3cc(OC)c(OC)cc3C2C[C@@H]1C[C@H]1NCCc2cc(OC)c(OC)cc21 (stereo not given in full)	-97*	0.89µM*	0.5µM*	0.32µM*	nt	-20%
S=c1[nH]nc(-c2ccco2)n1-c1ccc(Cl)cc1	-61*	-12%	i	13%	1%	0%
O=c1oc2ccccc2c2c1C1O[C@](c3ccsc3)(Cc3c1ccc1ccccc31)O2	nt	nt	nt	nt	-6%[12.9 µM]	nt
CCOC(=O)N1CCC(NC(=O)c2cnc3n(c2=O)CCS3)CC1	-61*	5%	8%	17%	3%	-8%
COc1ccc(CCCNC(=O)C2Cc3c(-c4cccc(NC(C)=O)c4)ccnc3O2)cc1 (stereo not given)	-61*	-26%	-26%	nt	nt	35µM*
CNC(=S)N1N=C(c2ccc(OC)cc2)CC1c1ccc(N(C)C)cc1 (stereo not given)	8	-9%	-19%	11µM*	0%	5%
C=CC[C@H](CC(=O)N[C@H](CO)Cc1ccccc1)C(=O)N[C@@H](COC(=O)[C@@H](CC=C)CC(=O)OC(C)(C)C)Cc1c[nH]c2ccccc12	34	?	?	?	nt	?
O=C(NC1CC2CCCC(C1)N2C(=O)Nc1ccc(F)cc1)c1ccccc1 (stereo not given)	-19	-14%	-6%	-3%	-8%	-19%
O=C(NCc1ccc(Cl)nc1)c1csc([C@@H]2C[C@H](O)[C@@H](CO)O2)n1	-3	-10%	-1%	nt	nt	-17%
O=C(Nc1ccncc1)c1ccc(Cl)c(S(=O)(=O)N2CCCC2)c1	-71*	-16%	-21%	?	nt	-9%
CCSC1=N/C(=C\c2ccccc2)C(=O)N1c1ccc(OC)cc1	?	-12%	-16%	10µM*	6%	-21%
CN(C(=O)c1cccc(NC(=O)Cc2ccc(NC(=O)C3CCCN(C(=O)C4CC4)C3)cc2)c1)C1CCCC1 (stereo not given)	-2	0%	i	?	nt	-18%
Cc1cccc(CCNC(=O)c2sc3nc4n(c(=O)c3c2C)CCCC4)c1	30	-8%	-13%	nt	nt	5%
CCN(CC)CCNc1ccnc2cc(Cl)ccc12	0	nt	nt	5.6µM*	6%	-21%
COc1cc(/C=N/O)ccc1OCc1ccccc1Cl	5	-14%	i	18%	-8%	28%
O=C(Cn1c(=O)n(Cc2nc(-c3ccccc3)no2)c(=O)c2ccccc21)Nc1cccc(C(F)(F)F)c1	-7	-17%	-11%	nt	nt	20µM*
Cc1ccn2c(NC3CCCCC3)c(-c3ccc(SC4CCCCC4)cc3)nc2c1	?	0%	1%	nt	nt	?
Cn1c(=O)n(C/C=C/c2ccccc2)c(=O)c2c1nc1n2CCCN1c1ccc(F)cc1	-30	nt	nt	11µM*	4%	?
COc1ccccc1C(=O)N1CCCC1(C#N)c1ccccc1 (stereo not given)	-11	-13%	nt	7%	-9%	-4%
COc1ccc(NC(=O)C2Cc3c(-c4ccccc4)ccnc3O2)cc1OC (stereo not given)	nt	?	?	nt	nt	35µM*
Cc1ccc2c(c1)c1c3n2CCN(C(=O)C2CC2)C3CCC1 (stereo not given)	-22	-21%	-26%	-14%	?	-1%
SMILES	HCMV antiviral	VACV Venus inh	VACV mCherry inh	HCV inhibitor	Giardia FBPA inh	FMDV inh
Cc1cccc(C(=O)N2CCn3c(nnc3C(=O)NC(C)C)C2)c1C	-13	nt	nt	nt	nt	nt
O=c1cc(CN2CCN(C/C=C/c3ccccc3)CC2)c2cc(O)c(-c3ccccc3)cc2o1	-5	-10%	-6%	?	-8%	-23%
CCOc1ccc(-c2cc(-c3nc(-c4cc(OC)c(OC)c(OC)c4)no3)[nH]n2)cc1Cl	-7	-12%	-13%	nt	nt	-27%
CCCN1CNc2c(c(=O)[nH]c(=S)n2CCc2ccc(OC)cc2)C1	nt	-16%	i	nt	nt	nt
COc1ccccc1-c1ccc(C(=O)NCCN2CCOCC2)c(N2CCN(c3ccccc3F)CC2)n1	nt	-6%	-20%	nt	nt	2%
O=S(=O)(Oc1ccccc1/C=N/n1cnnc1)c1ccccc1	?	3%	i	-5%	20µM*	-13%
CC(C)C[C@H](NC(=O)[C@H](Cc1ccccc1)NC(=O)[C@@H]1CCCN1C(=O)[C@H](CC(=O)O)NC(=O)[C@@H]1CCC(=O)N1)C(=O)N[C@@H](CCCN=C(N)N)C(=O)N[C@@H](Cc1ccccc1)C(N)=O	nt	nt	nt	nt	2%	nt
Nc1nonc1-n1nnc(C(=O)N/N=C/c2ccncc2)c1-c1ccccc1	-14	-4%	-6%	15%	1%	-17%
Cc1nc(C(F)(F)F)ccc1C(=O)N1CCC1(C)C(=O)NS(=O)(=O)c1ccc(C(C)(C)C)cc1 (stereo not given)	-81*	-24%	-11%	nt	nt	-16%
Cc1ccc(C2c3[nH]c4ccccc4c3CCN2C(=O)CCC2CCCC2)cc1 (stereo not given)	-93*	0%	-8%	nt	nt	-29%
Cc1ccccc1CNC(=O)CCSCc1cnn(-c2ccccc2)c1-n1cccc1	?	-14%	-5%	nt	nt	-18%
O=C(O)Cc1cccc(OCCCN(Cc2cccc(C(F)(F)F)c2Cl)CC(c2ccccc2)c2ccccc2)c1	nt	nt	nt	nt	-10%	?
Cc1ccc(COc2ccc(/C=N/NC(=O)c3nnn(-c4nonc4N)c3COc3ccc(F)cc3)cc2)cc1	-3	-9%[7.34 µM]	i[7.34 µM]	-4%	6%	13%
COc1ccc(S(=O)(=O)CCC(=O)N2CCN(c3ccc([N+](=O)[O-])cc3)CC2)cc1	?	nt	nt	?	-3%	?
C=CCn1c(=O)c(C(=O)NCc2ccc(Cl)cc2)c(O)c2ccccc21	-66*	nt	nt	3%	-7%	-28%
CCCCOc1ccc(C(=O)NNC(=S)NC(=O)CC)cc1	nt	-27%	-10%	?	?	?
C=CCNc1nc(C)c(CNc2c(C)cc(C)cc2C)nc1C#N	43	nt	nt	2%	-2%	-10%
Cc1cccc(N=C2c3cc([N+](=O)[O-])ccc3-c3c2cc([N+](=O)[O-])cc3[N+](=O)[O-])c1	16	-21%	-21%	7.1µM*	nt	?
CCCOc1ccc(C(=O)NNC(=S)NC(C)=O)cc1	-94*	nt	nt	?	2%	10%
COc1ccc(CC2NC[C@H](O)[C@H]2OC(C)=O)cc1 (stereo not given in full)	nt	1µM*	0.79µM*	nt	2%	?
Cc1ccc(CN2CCc3c(OCc4ccc(F)cc4)cccc3C2=O)cc1	-81*	?	?	?	-3%	?
